Data on ten compounds can be found in ChEMBL document CHEMBL3988442, “University of Dundee, Small-Polar-MMV Screening Library” (2021).

Design in all cases: scale not given: direction of the effect not stated beside the values
The target of assay [1] is Protein translocase subunit SecA (Escherichia coli (strain K12)) (UniProt P10408). Kind of assay: Assay to Identify E. coli SecA ATPase Inhibitors. It is filed as functional. As to conditions: 30 µM.
Assay [2] addresses T1, Ubiquitin-activating enzyme e1, putative (Leishmania donovani (strain BPK282A1)) (UniProt E9BSI1).
T1 sequence (whole entry): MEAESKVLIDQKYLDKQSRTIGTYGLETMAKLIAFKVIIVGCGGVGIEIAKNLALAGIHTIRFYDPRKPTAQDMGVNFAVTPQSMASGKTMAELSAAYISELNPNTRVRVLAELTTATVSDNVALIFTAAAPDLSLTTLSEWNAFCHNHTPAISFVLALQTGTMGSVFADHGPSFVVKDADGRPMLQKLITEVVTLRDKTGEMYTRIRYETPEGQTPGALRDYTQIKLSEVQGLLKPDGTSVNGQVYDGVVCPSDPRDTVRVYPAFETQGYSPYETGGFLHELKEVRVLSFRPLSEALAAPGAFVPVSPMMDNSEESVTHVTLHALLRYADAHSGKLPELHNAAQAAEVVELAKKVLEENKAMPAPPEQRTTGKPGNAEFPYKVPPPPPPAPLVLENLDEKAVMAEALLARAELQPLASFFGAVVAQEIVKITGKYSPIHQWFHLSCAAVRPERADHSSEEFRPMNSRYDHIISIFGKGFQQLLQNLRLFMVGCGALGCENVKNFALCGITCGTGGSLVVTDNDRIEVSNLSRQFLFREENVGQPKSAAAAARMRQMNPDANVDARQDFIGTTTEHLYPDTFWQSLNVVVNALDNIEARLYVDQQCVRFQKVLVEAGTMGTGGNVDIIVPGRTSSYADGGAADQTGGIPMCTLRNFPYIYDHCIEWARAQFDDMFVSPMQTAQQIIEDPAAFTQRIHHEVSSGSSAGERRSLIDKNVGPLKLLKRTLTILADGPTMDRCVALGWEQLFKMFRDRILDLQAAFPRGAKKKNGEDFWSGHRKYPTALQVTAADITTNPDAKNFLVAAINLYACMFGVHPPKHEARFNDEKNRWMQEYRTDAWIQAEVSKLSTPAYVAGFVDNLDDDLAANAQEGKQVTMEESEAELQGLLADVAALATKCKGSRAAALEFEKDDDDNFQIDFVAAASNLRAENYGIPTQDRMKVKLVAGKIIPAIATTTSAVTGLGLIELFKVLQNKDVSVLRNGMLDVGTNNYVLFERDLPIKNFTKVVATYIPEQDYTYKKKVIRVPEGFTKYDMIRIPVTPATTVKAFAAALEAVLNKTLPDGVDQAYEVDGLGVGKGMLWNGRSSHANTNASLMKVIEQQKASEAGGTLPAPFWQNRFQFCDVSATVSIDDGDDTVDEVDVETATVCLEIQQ
Kind of assay: Leishmania donovani Ubiquitin Activating Enzyme (LdE1). It is filed as functional. As to conditions: 30 µM.

The target in assay [3] is AMP-activated protein kinase, AMPK (Homo sapiens) (UniProt P54646+O43741+P54619+Q9UGJ0+Q9Y478+Q13131+Q9UGI9). In words: AMP-dependent Kinase enzyme assay. An in vitro enzyme assay that detects ADP turnover that is directly proportional to AMPK activity. This uses naive AMPK that is activated during the assay with MK-8722. The class given is functional. The settings on record: 30 µM.

Assay [4] concerns the target Sialic acid-binding Ig-like lectin 9 (Homo sapiens) (UniProt Q9Y336). Kind of assay: Hs-Siglec9 ALPHAscreen SOP 20170721. As to conditions: 10 µM.
Another assay concerns Trypanosoma cruzi. In words: Trypanosoma cruzi phosphomannomutase and mannose-1-phosphate guanylyltransferase assay. The settings on record: 10 µM. The class given is functional.
Assay [5] concerns the target T2, Arginase-2, mitochondrial (Homo sapiens) (UniProt P78540).
T2 sequence (whole entry): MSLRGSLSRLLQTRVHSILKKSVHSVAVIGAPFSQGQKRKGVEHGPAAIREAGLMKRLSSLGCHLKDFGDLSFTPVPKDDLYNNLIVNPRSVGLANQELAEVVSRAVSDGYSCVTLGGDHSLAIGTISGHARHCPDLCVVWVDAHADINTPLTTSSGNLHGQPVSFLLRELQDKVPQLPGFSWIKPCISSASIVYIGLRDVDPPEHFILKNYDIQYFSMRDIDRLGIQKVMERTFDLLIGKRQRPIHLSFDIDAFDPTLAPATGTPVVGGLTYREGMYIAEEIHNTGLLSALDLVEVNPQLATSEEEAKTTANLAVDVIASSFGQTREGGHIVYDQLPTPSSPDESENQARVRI
Kind of assay: in vitro enzyme assay to detect the production of urea directly proportional to the activity of Arginase II. Note: in the data most compounds retested in dose-response had high values. It is filed as functional. As to conditions: 33.3 µM.

Assay [6] has as its target T3, Proteasome subunit beta (Trypanosoma cruzi) (UniProt O96673).
T3 sequence (whole entry): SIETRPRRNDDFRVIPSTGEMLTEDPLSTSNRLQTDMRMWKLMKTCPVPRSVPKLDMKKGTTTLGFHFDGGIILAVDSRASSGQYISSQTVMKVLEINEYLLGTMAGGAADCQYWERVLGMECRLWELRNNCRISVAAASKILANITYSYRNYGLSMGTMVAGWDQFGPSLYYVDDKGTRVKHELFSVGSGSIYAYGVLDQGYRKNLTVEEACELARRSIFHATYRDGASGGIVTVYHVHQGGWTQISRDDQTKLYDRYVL
Kind of assay: Trypanosoma cruzi proteasome chymotrypsin-like activity (TcProtChymo) assay. Note: in the data most compounds retested in dose-response had high values. The settings on record: 9.37 µM. The class given is functional.

The species entered for a further assay is Homo sapiens. Kind of assay: To identify inhibition of the IFN signalling (Jak-Stat) pathway via expression of an eGFP reporter gene under the control of an IFN-stimulated response element (ISRE) containing MxA promoter. The class given is functional. As to conditions: 30 µM.
Assay [7] concerns the target T4, Tyrosyl-tRNA synthetase, putative (Trypanosoma cruzi (strain CL Brener)) (UniProt Q4DSP6).
T4 sequence (whole entry): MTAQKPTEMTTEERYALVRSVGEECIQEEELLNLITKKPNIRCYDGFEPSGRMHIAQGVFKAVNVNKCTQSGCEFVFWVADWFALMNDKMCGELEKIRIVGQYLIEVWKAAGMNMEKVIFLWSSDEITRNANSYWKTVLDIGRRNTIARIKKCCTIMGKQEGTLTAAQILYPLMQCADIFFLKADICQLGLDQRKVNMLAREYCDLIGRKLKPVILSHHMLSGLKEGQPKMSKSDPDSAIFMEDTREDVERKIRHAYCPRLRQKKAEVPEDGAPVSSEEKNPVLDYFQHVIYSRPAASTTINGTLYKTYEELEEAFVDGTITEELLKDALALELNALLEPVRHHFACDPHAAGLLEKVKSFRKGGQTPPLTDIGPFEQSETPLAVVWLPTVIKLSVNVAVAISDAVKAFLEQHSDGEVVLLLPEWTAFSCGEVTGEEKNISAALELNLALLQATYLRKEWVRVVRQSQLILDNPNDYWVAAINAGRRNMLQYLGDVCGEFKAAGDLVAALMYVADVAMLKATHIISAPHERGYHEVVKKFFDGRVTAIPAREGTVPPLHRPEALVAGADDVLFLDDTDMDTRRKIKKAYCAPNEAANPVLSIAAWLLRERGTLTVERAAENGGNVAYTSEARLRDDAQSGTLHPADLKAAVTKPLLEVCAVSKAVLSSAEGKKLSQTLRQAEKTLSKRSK
In words: Trypanosoma cruzi tyrosyl tRNA synthetase (TcYRS) _High Tyrosine SOP. Note: in the data most compounds retested in dose-response had high values. It is filed as functional. As to conditions: 30 µM.

In assay [8] the target is T4, Tyrosyl-tRNA synthetase, putative (Trypanosoma cruzi (strain CL Brener)). In words: Trypanosoma cruzi tyrosyl tRNA synthetase (TcYRS) SOP. It is filed as functional. As to conditions: 30 µM.
Assay [9] addresses Chromo domain-containing protein 1 (Saccharomyces cerevisiae (strain ATCC 204508 / S288c) (Baker's yeast)) (UniProt P32657). Kind of assay: ScCHD-1 Enzyme Inhibition Assay. Note: in the data most compounds retested in dose-response had high values. The class given is functional. As to conditions: 30 µM.

Molecules are shown by their SMILES. For some assays here: Measured potencies and affinities stand elsewhere.

Chain of Protein translocase subunit SecA (Escherichia coli (strain K12)) (P10408 whole entry): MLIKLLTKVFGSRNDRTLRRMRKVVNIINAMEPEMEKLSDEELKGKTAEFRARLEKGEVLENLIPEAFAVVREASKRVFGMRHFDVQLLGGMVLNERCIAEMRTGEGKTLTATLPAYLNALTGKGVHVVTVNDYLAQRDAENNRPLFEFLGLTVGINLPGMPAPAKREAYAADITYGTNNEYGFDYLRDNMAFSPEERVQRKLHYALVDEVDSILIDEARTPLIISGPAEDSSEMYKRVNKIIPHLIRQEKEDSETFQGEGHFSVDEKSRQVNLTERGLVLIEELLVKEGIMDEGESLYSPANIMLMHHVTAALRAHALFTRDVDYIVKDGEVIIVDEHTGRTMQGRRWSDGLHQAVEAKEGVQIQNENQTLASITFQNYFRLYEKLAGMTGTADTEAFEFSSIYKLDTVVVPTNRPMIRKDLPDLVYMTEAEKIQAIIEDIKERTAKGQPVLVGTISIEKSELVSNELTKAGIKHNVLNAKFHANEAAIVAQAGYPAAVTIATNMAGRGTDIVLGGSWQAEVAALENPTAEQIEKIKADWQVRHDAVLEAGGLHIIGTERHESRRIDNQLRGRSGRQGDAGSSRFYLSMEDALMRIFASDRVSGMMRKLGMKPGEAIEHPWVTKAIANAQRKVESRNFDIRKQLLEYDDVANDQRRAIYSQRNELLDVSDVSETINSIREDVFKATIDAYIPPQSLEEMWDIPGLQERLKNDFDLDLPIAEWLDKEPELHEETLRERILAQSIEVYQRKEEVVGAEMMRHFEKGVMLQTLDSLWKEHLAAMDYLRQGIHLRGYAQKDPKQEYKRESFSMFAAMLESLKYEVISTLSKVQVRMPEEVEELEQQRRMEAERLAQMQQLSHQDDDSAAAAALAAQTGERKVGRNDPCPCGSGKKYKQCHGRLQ
Chain of Chromo domain-containing protein 1 (Saccharomyces cerevisiae (strain ATCC 204508 / S288c) (Baker's yeast)) (P32657 whole entry, the tested form may be a part): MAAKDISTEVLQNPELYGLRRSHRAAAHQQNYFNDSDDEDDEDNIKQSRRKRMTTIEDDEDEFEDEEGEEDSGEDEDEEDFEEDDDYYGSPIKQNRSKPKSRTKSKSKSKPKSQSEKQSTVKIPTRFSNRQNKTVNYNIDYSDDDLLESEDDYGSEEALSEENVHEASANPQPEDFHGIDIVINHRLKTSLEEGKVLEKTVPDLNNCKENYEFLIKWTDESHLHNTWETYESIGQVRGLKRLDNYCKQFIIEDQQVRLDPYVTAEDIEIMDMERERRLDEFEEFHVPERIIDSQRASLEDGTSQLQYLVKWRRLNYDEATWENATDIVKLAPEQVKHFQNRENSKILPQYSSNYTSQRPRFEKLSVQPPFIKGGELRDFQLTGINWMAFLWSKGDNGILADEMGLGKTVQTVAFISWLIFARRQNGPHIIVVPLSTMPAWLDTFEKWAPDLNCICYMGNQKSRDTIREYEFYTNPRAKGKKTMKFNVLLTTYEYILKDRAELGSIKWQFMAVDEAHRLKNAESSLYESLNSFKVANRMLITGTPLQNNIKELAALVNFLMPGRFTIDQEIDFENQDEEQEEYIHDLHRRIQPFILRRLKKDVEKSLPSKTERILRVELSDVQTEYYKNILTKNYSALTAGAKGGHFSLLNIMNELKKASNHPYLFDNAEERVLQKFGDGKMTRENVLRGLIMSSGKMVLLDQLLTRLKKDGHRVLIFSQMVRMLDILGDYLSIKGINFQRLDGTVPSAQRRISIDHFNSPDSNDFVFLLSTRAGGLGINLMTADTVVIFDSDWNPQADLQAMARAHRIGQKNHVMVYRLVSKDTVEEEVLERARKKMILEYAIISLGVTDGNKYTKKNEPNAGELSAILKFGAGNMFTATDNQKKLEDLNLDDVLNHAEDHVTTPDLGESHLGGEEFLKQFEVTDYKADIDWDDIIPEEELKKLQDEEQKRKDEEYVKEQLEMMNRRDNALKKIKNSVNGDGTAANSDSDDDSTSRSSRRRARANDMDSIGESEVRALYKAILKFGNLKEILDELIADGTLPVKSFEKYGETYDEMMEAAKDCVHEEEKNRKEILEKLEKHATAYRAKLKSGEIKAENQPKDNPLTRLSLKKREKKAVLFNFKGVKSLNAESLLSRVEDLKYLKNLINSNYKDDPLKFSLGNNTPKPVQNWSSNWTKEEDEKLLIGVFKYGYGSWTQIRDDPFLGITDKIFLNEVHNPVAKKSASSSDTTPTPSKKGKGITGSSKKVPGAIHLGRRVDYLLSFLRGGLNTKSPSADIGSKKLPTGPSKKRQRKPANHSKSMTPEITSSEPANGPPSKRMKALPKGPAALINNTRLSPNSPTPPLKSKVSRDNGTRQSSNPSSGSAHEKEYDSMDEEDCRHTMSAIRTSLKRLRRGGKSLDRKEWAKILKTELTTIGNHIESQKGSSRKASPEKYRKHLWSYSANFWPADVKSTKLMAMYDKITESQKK
Chain of Sialic acid-binding Ig-like lectin 9 (Homo sapiens) (Q9Y336 whole entry): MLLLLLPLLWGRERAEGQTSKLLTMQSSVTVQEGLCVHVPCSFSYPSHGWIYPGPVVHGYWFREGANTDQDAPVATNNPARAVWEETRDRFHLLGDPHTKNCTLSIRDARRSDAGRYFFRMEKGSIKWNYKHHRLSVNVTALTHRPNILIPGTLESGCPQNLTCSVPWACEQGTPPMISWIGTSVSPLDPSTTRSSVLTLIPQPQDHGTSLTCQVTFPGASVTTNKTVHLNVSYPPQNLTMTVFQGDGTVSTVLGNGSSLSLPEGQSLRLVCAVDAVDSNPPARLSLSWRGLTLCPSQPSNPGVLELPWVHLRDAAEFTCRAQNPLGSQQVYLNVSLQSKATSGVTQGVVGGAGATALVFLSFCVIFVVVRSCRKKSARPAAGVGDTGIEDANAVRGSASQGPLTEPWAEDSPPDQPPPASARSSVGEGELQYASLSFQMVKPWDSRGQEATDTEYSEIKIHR

On to `CCc1ncncc1C(=O)NCCN1CCC(C)CC1`, for which the Percent Effect in assay [1] was -1.34%; in assay [2], -4.17%; in assay [3] it was -7.77%; in assay [4], 0.13%; in the assay on Trypanosoma cruzi it was 5.54%; in assay [5] it was -2.21%. Further, the Percent Effect in [6] was 4.21%; in the assay filed under Homo sapiens it was -30.7%; in assay [7], 1.05%; in [8], 0%; in assay [9], -2.04%.

As for `CCOCC1CN(S(C)(=O)=O)Cc2ncn(CC3CC3)c21` (stereo not given), the Percent Effect in assay [1] was -2.41%; in [2], 13.5%; in assay [3] it was -8.53%; in assay [4] it was 6.97%; in the assay on Trypanosoma cruzi, 3.81%; in [5], -1.24%. The Percent Effect in assay [6] is 5.58%; in the assay filed under Homo sapiens, -4.29%; in assay [7], 6.45%; in assay [8], 13.6%; in [9], -6.43%.

For `O=C(c1cnccn1)N1CCOCC2(CCN(C3CCOCC3)C2)C1` (stereo not given), the Percent Effect in [1] was -3.59%; in assay [2], 25.3%; in assay [3], -6.88%; in assay [4], -0.346%; with Trypanosoma cruzi, 3.54%; in assay [5] it was -0.528%. Also, the Percent Effect in assay [6] is 19.4%; in the assay filed under Homo sapiens, -1.42%; in assay [7], 8.47%; in assay [8], 15.4%; in assay [9], -9.96%.

As for `CN(C(=O)c1cccc2[nH]ncc12)C1CCN(c2ccccn2)CC1`, the Percent Effect is -8.48% in [1]; 7.79% in assay [2]; -0.81% in assay [3]; -5.52% in assay [4]; -4.6% with Trypanosoma cruzi; -3.16% in [5]. For the same compound, the Percent Effect is -4.12% in assay [6]; 30.5% in the assay listed under Homo sapiens; 0.952% in assay [7]; 2.35% in [8]; -18.1% in assay [9].

Regarding `Cc1[nH]ncc1C(=O)N1CCCC(c2cc(C(F)(F)F)[nH]n2)C1` (stereo not given), the Percent Effect in assay [1] was -6.98%; in assay [2], 8.11%; in [3], -26.4%; in assay [4], 5.54%; in the assay with Trypanosoma cruzi it was -6.59%; in assay [5], -3.51%. Further, the Percent Effect in assay [6] came out at 2.69%; in the assay listed under Homo sapiens, 14.8%; in assay [7], 2.97%; in assay [8], 6.1%; in [9] it was 3.81%.

`O=C(CCCOc1ccc(F)cc1)N1CCCC(n2cccn2)C1` (stereo not given): the Percent Effect in [1] is -2.63%; in assay [2] it was 13%; in [3], 4.56%; in [4], 2.38%; in the assay with Trypanosoma cruzi it was -3.82%; in assay [5], 2.74%. The Percent Effect is 6.71% in [6]; 15.8% in the assay listed under Homo sapiens; 2.86% in [7]; 11.8% in assay [8]; -14.5% in assay [9].

As to `CO[C@@H]1CC[C@H]2[C@H]1OCCN2C(=O)c1ccc(C)o1`, the Percent Effect in assay [1] is 2.4%; in assay [2], 10.4%; in [3], 173%; in [4], -12.1%; in the assay on Trypanosoma cruzi, -7.2%; in assay [5], -11%. Besides, the Percent Effect in assay [6] was 14.1%; in the assay filed under Homo sapiens, 22.1%; in assay [7], -3.17%; in assay [8] it was -1.28%; in assay [9], -14%.

On to `COc1cccc(N2CCN(CC(O)c3cc(C)sc3C)CC2)c1` (stereo not given), for which the Percent Effect in assay [1] was -4.6%; in assay [2] it was 20.3%; in assay [3], 6.95%; in assay [4], -1.22%; in the assay on Trypanosoma cruzi it was 2.77%; in assay [5], -2.55%. In addition, the Percent Effect in [6] was 5.62%; in the assay listed under Homo sapiens, 19.5%; in assay [7], 15.1%; in assay [8] it was 22.1%; in assay [9], -16.3%.

Regarding `Cc1noc2nc(C3CCN(Cc4ccncc4)CC3)cc(C(F)F)c12`, the Percent Effect in assay [1] was -9.38%; in assay [2] it was 1.35%; in assay [3], 1.21%; in [4], -1.72%; in the assay on Trypanosoma cruzi, -0.79%; in assay [5], -4.41%. In addition, the Percent Effect in [6] was -4.99%; in the assay listed under Homo sapiens, 39.2%; in assay [7], 2.15%; in [8], -1.3%; in assay [9], -4.82%.

As to `Cc1nc(C)n(CC2CCCN2Cc2cc(C)on2)n1` (stereo not given), the Percent Effect in assay [1] is -7.09%; in assay [2], 5.2%; in [3], -68.4%; in [4] it was -5.71%; with Trypanosoma cruzi, -2.06%; in assay [5], 3.58%. Moreover, the Percent Effect in [6] was 12.2%; in the assay filed under Homo sapiens it was 19.8%; in assay [7], 0%; in assay [8], 7.06%; in assay [9], -23.5%.
